Sampled rows, rich in hits. Any-hit rate of the full collection: about 15%.
ELG1 repair inh: qHTS screen for small molecules that inhibit ELG1-dependent DNA repair in human embryonic kidney (HEK293T) cells expressing luciferase-tagged ELG1; HEK293T ELG1-luciferase reporter, luminescence, 16 h; DNA damage induced by 5-fluorouridine; Potency, µM (titrated, usually from 46.1 µM), inactives show at the highest dose activity change, negative = inhibition, hits mostly inhibitors; 2.3% of 330,000 active; AID 504467, 2011; further: nearly all actives have a fitted effect of over 55% in size
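Cells (2,000 per well) received 5-fluorouridine plus test compound or DMSO and were incubated 16 hr at 37 °C, 5% CO2. Luciferase activity was read by luminescence 30 min after ONE-Glo addition; signal suppression marked inhibition of damage-induced ELG1 function.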
VP16 counter: VP16 counterscreen qHTS for inhibitors of ROR gamma transcriptional activity. Drosophila S2 Gal4-VP16 UAS-luciferase, luminescence, 20 h. 3.5% of 310,000 active. Potency, µM (series often up to 53.6 µM), inactives show at the top dose activity, negative = inhibition, usual class: inhibitors;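 further: Gal4-VP16 expression switched on by copper sulfate through the metallothionein promoter; nearly all actives have a fitted effect of over 50% in size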
RORgamma inh: qHTS for inhibitors of ROR gamma transcriptional activity | Nuclear receptor ROR-gamma (Mus musculus), P51450 | Drosophila S2 Gal4-RORgamma UAS-luciferase reporter, 20 h | Potency, µM (highest dose often 53.6 µM), without a hit: top-dose activity change, negative = inhibition, hits mostly inhibitors | 5.4% of 310,000 active | AID 2551, 2010; further: nearly all actives have a fitted effect of over 60% in size
Target sequence (P51450 whole entry, looked up, the tested form may be a part): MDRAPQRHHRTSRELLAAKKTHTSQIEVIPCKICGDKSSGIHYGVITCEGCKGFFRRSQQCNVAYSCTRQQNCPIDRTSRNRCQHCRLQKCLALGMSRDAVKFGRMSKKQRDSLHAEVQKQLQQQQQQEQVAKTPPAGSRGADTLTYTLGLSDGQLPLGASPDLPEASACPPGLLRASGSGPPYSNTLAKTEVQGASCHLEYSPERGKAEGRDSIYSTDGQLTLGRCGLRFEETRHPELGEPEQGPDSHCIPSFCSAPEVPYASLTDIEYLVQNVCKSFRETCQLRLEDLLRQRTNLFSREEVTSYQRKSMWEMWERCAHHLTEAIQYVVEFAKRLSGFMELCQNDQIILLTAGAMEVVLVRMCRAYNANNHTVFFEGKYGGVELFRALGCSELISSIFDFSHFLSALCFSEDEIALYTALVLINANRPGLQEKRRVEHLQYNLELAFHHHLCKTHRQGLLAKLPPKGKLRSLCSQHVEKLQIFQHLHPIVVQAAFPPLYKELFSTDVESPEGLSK
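Compounds are pin-transferred onto Drosophila Schneider cells expressing a copper-inducible Gal4–ROR gamma transactivation domain fusion. After 1 hr, copper sulfate is added to 700 uM final; luciferase is read 20 hr later.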
TDP1 cell noCPT: qHTS for Inhibitors of human tyrosyl-DNA phosphodiesterase 1 (TDP1): qHTS in cells in absence of CPT; 15% of 420,000 active; Potency, µM (doses to about 46.2 µM), for inactives: at the highest dose activity change, negative = growth inhibition, actives largely listed as inhibitors; DT40 Tdp1-/- hTDP1 cells, no CPT, ATP luminescence, 48 h; AID 686978, 2013; further: nearly all actives have a fitted effect of over 55% in size
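Compound effects on proliferation are scored in DT40 Tdp1-/-;hTDP1 cells in the absence of CPT. ATP levels (CellTiter-Glo luminescence) are recorded after a ≥48 hr, 37 °C incubation.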
TDP1 cell CPT: qHTS for Inhibitors of human tyrosyl-DNA phosphodiesterase 1 (TDP1): qHTS in cells in presence of CPT. chicken DT40 Tdp1-/-;hTDP1 cells + 20 nM CPT, ATP luminescence, 48 h. Potency, µM (series often up to 46.2 µM), inactives show at the top dose activity change, negative = growth inhibition, usual class: inhibitors. 12% of 420,000 active. AID 686979, 2013; further: nearly all actives have a fitted effect of over 55% in size
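Cell growth measured by CellTiter-Glo luminescence after a minimum 48 h, 37 C compound exposure with 20 nM CPT in Tdp1-knockout DT40 cells stably expressing hTDP1, seeded 400/well; qHTS titration format.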
12-LOX inh: Primary qHTS assay for inhibitors of human arachidonate 12S-lipoxygenase (ALOX12): Round 2; 1.1% of 580,000 active; Potency, µM (highest dose often 108 µM), inactives show at the highest dose activity change, negative = inhibition, hits mostly inhibitors; purified 12hLO, xylenol orange hydroperoxide absorbance
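Purified human 12hLO (150 nM final) in 25 mM Hepes, 0.01% Triton X-100, pH 7.0 was preincubated 15 min at room temperature with compound. Then 40 uM arachidonic acid was added, 30 min. Hydroperoxide was read by Fe-XO absorbance ratio 573/405 nm.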
Starred values were filed as active, the others as inactive; u = inconclusive; x = no result given; ! = not active in a repeat; [ ] = remark or other dose. The call rests on the fitted dose curve; in most records, active means well fitted curve in the direction sought with a large enough effect; inconclusive means small, poorly fitted or top-dose-only effect, or another doubt; inactive means no such curve, though single readings can be large; an effect the other way counts as inactive or inconclusive. On the % scale 0 is the no-effect control and ±100 the full control effect; potency means the concentration at half of the fitted maximal effect.

SMILES	ELG1 repair inh	VP16 counter	RORgamma inh	TDP1 cell noCPT	TDP1 cell CPT	12-LOX inh
CCOC(=O)c1ccc(-c2ccc(/C=C(\C#N)c3nc4ccc(C)cc4[nH]3)o2)cc1	x	x	x	2.6µM*	23µM*	u
CC(C)c1nc2ccc(C(=O)NCc3ccccc3Br)cc2o1	x	x	x	16µM*	u	-12%
CONC(=O)COc1ccc(C#N)cc1	x	x	x	x	x	7%
CCOC(=O)NC(=S)Nc1ccc(C(C)(C)C)cc1Br	13%	10µM*	3.5µM*	-29%	-10%	280%
COC(=O)c1cccc(NC(=O)CCc2cc(OC)c(OC)c(OC)c2)c1	u	-14%	u	-22%	10%	-2%
COc1ccc(/C=C2\N=C(C(C)(C)C)OC2=O)c(OC)c1	0%	-5%	-34%	8.2µM*	7.3µM*	7%
Cc1ccc(OCc2nnc(SCC(=O)c3ccccc3)n2Cc2ccco2)cc1	u	-4%	-30%	18µM*	23µM*	0%
COCc1[nH]nc2c1C(c1ccc(OC)c(OC)c1)C(C#N)=C(N)O2 (centres undefined)	u	7%	-11%[10 µM]	-15%	0%	45%
COc1ccccc1CNC(=O)Cc1csc(NC(=O)Nc2ccccc2OC)n1	u	x	x	23µM*	16µM*	-2%
COc1ccc(NC(=O)CCCc2nnc3n(CCC(C)C)c(=O)c4sccc4n23)cc1Cl	x	x	x	21µM*	u	u
Cc1cccc(N=Cc2c(O)cc(C)oc2=O)c1	-19%	-15%	3%	-15%	-5%	-57%
N#Cc1ccc(-c2nc3ccc(Cl)cn3c2Cc2ccccc2)cc1	x	x	x	u	21µM*	-14%
Cc1[nH]c2ccc(-c3n[nH]c(=S)n3C)cc2c1C	u	u	11µM*	-16%	-13%	u
CC(NC(=O)c1csc2nc(-c3cccc(C(F)(F)F)c3)cn12)c1ccncn1 (centres undefined)	x	x	x	x	x	74%
Cc1cc2n(n1)CCCN2C(=O)Nc1ccc(F)c(Cl)c1	x	x	x	-3%	-13%	2%
CC(=O)c1c(C)oc2ccc(N(C(C)=O)S(=O)(=O)c3cccc4cccnc34)cc12	5.8µM*	-14%	17%	4.1µM*	2.1µM*	3%
Nc1nc(Cl)nc(NCc2ccccc2)c1[N+](=O)[O-]	x	x	x	x	x	-33%
C=CCn1c(-c2cccc(OC)c2OC)n[nH]c1=S	u	u	11µM*	u	u	u
COc1ccc(NC(=O)c2c(C)oc3ccc(O)c(CN4CCCCCC4)c23)cc1Cl	x	x	x	u	26µM*	u
CN(C)CCCNc1oc(-c2ccc([N+](=O)[O-])cc2)nc1C#N	x	x	x	x	x	-3%
Cc1cc2c(c(=O)n(-c3ccc(F)cc3)c(=O)n2CC(=O)Nc2ccc(F)cc2)n1C	x	x	x	x	x	-3%
CNC(=O)[C@H]1O[C@@H](n2cnc3c(NCc4cccc(I)c4)nc(Cl)nc32)[C@H](O)[C@@H]1O	-26%	x	x	21µM*!	u	u
O=C(NCc1ccccc1)c1ccco1	1%	-9%	-2%	-10%	-20%	152%
CN1C(=O)N(CCc2ccccc2)C(=O)C12CCN(Cc1cccn1-c1ccccn1)CC2	x	x	x	x	x	67%
CCOC1=C2[C@@H](CN(S(=O)(=O)c3ccc(C)cc3)[C@H]2c2ccccc2Cl)[C@H]2C(=O)N(C)C(=O)[C@H]2C1	x	x	x	16µM*	26µM*	-2%
SMILES	ELG1 repair inh	VP16 counter	RORgamma inh	TDP1 cell noCPT	TDP1 cell CPT	12-LOX inh
COc1ccc(CNS(=O)(=O)c2cc(C(=O)Nc3cc(Cl)cc(Cl)c3)ccc2F)cc1	x	x	x	u	u	-29%
Cc1ccc(S(=O)(=O)CCC(=O)N2CCN(c3ccccc3F)CC2)cc1	2%	-5%	0%	14%	-1%	2%
CC1(C(=O)NS(=O)(=O)C2CC2)CCCN(C(=O)c2cccc(C(F)(F)F)c2)C1 (centres undefined)	x	x	x	4.1µM*	u	-5%
N#CCCn1cc(C(=O)Nc2ccc(Cl)cc2)c(-c2cccs2)n1	x	x	x	x	x	-11%
CC1=NN(C(=O)c2ccc(Cn3nc(C)c(Br)c3C)cc2)C(O)(C(F)(F)F)C1 (centres undefined)	-29%	13µM*	u	0.58µM*	0.82µM*	26%
CC(C)Cn1c(=O)c2c(nc3n2CCCN3CCc2ccccc2)n(C)c1=O	u	-3%	-6%	15µM*	16µM*	-2%
Cc1noc(-c2nc(-c3ccc(Cl)cc3)no2)n1	x	x	x	x	x	34%
COc1cc(N2CCC(O)CC2)ccc1Nc1nnc(Cl)c(Nc2ccccc2S(C)(=O)=O)n1	x	x	x	16µM*	21µM*	x
CSc1ccc(CNC(=O)C2CCN(C(=O)c3ncn4c3COC(c3ccccc3)C4)CC2)cc1 (centres undefined)	x	x	x	x	x	28%
O=C(OC1CCCCC1)c1ccc(SCc2ccccc2F)c([N+](=O)[O-])c1	x	x	x	x	x	-2%
COc1cnc(-c2ccccn2)nc1NC(C)C	-6%	-10%	u	0.046µM*	0.13µM*	-9%
Cc1ccc(/C=C2\SC(=S)N(CC(=O)Nc3cccnc3)C2=O)cc1	14%	-4%	9%	-11%	-4%	-5%
COc1ccc(C(=O)N2CCC3(CC2)N(c2ccccc2)C(=O)CS3(=O)=O)cc1	x	x	x	x	x	1%
C#CCN1C=CC(=O)[C@@H](OC(=O)Nc2ccc(Cl)cc2)[C@H]1c1ccccc1Br	x	x	x	23µM*	21µM*	u
CN(C)CCNC(=O)c1sc2nc(-c3ccccc3)cc(C(F)(F)F)c2c1N	0%	u	u	16µM*	u	-28%
COc1ccc(NC(=O)CCc2c[nH]c3ccccc23)cc1	x	x	x	x	x	-9%
COc1cccc(CNC(=O)[C@@H]2C[C@@H](O)CN2C2CCN(C(=O)c3nccc4ccccc34)CC2)c1	x	x	x	x	x	47%
COc1ccc(CCNC(=O)CC(c2ccccc2)c2cc(C)ccc2O)cc1OC (centres undefined)	u	-3%	20%	13µM*	26µM*	x
CCc1cccc(N2C(=O)CSC23C(=O)N(Cc2ccccc2F)c2ccccc23)c1 (centres undefined)	x	x	x	x	x	-21%
